G9a block – blocks human histone lysine methyltransferase G9a. Q96KQ7. G9a H3K9 monomethylation, AlphaScreen, 2 h. Potency, µM (top dose mostly 102 µM), for the others: at the highest dose activity, negative = inhibition, hits mostly inhibitors. hit rate 8.8% among 350,000. AID 504332; note: potency is the fitted concentration of half-maximal effect; nearly all actives have a fitted effect of over 75% in size
Target sequence (Q96KQ7 913-1193 limits assumed): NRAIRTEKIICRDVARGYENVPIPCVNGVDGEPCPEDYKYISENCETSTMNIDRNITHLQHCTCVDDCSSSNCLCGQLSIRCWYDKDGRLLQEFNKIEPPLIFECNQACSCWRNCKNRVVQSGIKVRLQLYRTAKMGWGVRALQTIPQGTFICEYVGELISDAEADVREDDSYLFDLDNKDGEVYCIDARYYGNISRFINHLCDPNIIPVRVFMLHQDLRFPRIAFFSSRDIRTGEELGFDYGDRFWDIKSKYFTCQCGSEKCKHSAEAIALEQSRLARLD
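Compounds were preincubated with 20 nM G9a for 15 min, after which biotinylated H3K9 peptide (500 nM) and SAM (20 uM) started a 2 h room-temperature reaction. Monomethylated product was quantified by antibody-based AlphaScreen chemiluminescence.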
Tau fluor counter – counter-screen for tau fibril formation inhibitors. hit rate 0.93% among 280,000. tau K18 P301L Alexa594 fluorescence, heparin fibrillization. Potency, µM (doses to about 57.7 µM), without a hit: at the highest dose activity change, negative = decrease; note: potency is the fitted concentration of half-maximal effect; nearly all actives have a fitted effect of over 55% in size
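Human K18 P301L tau (15 uM unlabeled plus 0.24 uM Alexa 594-labeled, final) in 100 mM sodium acetate pH 7 was mixed with compound and 20 uM heparin and incubated 6 hr at 37 C.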
Tau ThT inhib – tau fibrillization inhibition (ThT binding). recombinant tau K18 P301L (four-repeat tau fragment), heparin-induced fibrillization, ThT fluorescence. Potency, µM (top dose mostly 57.4 µM), without a hit: at the highest dose activity, negative = inhibition, usual class: inhibitors. hit rate 2.1% among 270,000. AID 1460; note: potency is the fitted concentration of half-maximal effect; nearly all actives have a fitted effect of over 55% in size
Target sequence (P10636 561-689 P618L limits assumed): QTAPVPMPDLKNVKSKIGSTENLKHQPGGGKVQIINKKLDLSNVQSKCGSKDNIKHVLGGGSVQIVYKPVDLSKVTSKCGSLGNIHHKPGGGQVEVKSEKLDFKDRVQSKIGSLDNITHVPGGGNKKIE
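Recombinant human tau K18 fragment […] carrying P301L, 15 uM unlabeled plus 0.24 uM Alexa 594-labeled, was fibrillized with 20 uM heparin in 100 mM sodium acetate pH 7 for 6 hr at 37 C; 30 uM ThT fluorescence read after 1 hr.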
Tau FP inhib – inhibitors of human tau fibril formation; hit rate 0.39% among 280,000; P10636; AID 1468; Potency, µM (highest dose often 57.7 µM), without a hit: at the highest dose activity, negative = inhibition, actives largely listed as inhibitors; K18 P301L tau heparin fibrillization, Alexa594 FP, 6 h; note: potency is the fitted concentration of half-maximal effect; nearly all actives have a fitted effect of over 55% in size
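Recombinant K18 P301L […], labeled with Alexa 594 at 0.24 uM over 15 uM unlabeled; heparin inducer 20 uM final; 37 C, 6 hr; FP endpoint.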
Coupling enz – inhibits coupling enzyme system, counter-screen for aldolase hits; activity change, negative = inhibition, % at 58.2 µM, hits read low; hit rate 0.67% among 290,000; AID 2472; coupling enzyme system counterscreen, AmpLite Red fluorescence; in the data active = activity change below about -30%
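Compounds tested against the coupling enzymes alone at 57.5 uM final; readout was AmpLite Red fluorescence (525/598 nm) after 20 min at RT.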
Sfp inh – Sfp phosphopantetheinyl transferase inhibition | Q9F4F7 | hit rate 3.5% among 310,000 | Biochemical Sfp PPTase activity, qHTS | Potency, µM, for inactives: largest response in the series, negative = inhibition, hits mostly inhibitors | AID 1490;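 note: the enzyme is Sfp with the accession as filed and its product quenches rhodamine fluorescence; potency is the fitted concentration of half-maximal effect; 0% = enzyme reaction without inhibitor and -100% = no enzyme wells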
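After 15 min at room temperature with compound, 15 nM Sfp received 5 uM rhodamine-CoA plus 12.5 uM BHQ-2-ybbR (50 mM Hepes pH 7.6, 10 mM MgCl2). Rate came from the fluorescence difference over 30 min, ex 525/em 598 nm.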
Starred values were filed as active, the others as inactive; [ ] = remark or other dose. The list is not random: actives were taken first. Their share in the collection is about 11%. Unless noted, calls come from the whole dose curve; as a rule, active = well fitted curve in the direction sought with a large enough effect; inconclusive = small, poorly fitted or top-dose-only effect, or another doubt; inactive = no such curve, though single readings can be large; an effect the other way counts as inactive or inconclusive. Unless noted, % is set by controls: 0 for no effect and ±100 for the full control effect.

How did O=S(=O)(Nc1ncnc2sc3c(c12)CCC3)c1ccc(Cl)s1 do in these assays?
G9a block: 10µM*; Tau fluor counter: -19%; Tau ThT inhib: inconclusive; Tau FP inhib: 10%; Coupling enz: 9; Sfp inh: 4%

How did COCCSc1ccccc1C(=O)Nc1ccc2c(c1)OCO2 do in these assays?
Tau fluor counter: 1%; Tau ThT inhib: -1%; Tau FP inhib: 6%; Coupling enz: 0; Sfp inh: inconclusive

What do the screens show for `COc1cc2c(cc1OC)CN(CC(=O)Nc1ccc(C)c(S(=O)(=O)N3CCOCC3)c1)CC2`?
Sfp inh: 2%

Results for CC(=O)Nc1ccc(OC(C)=O)cc1 ?
G9a block: 2%[12.7 µM]; Sfp inh: -1%

How did COC(=O)c1c(C)oc2ccc(N(C(=O)c3ccncc3)S(=O)(=O)c3ccc(Br)cc3)cc12 do in these assays?
G9a block: -37%[59 µM]; Tau fluor counter: -14%; Tau ThT inhib: inconclusive; Tau FP inhib: inconclusive

Results for COc1ccc2c(=O)c3c(=O)n(Cc4ccco4)c(-c4ccccc4)nc3oc2c1 ?
G9a block: inconclusive; Tau fluor counter: -10%; Tau ThT inhib: inconclusive; Tau FP inhib: -3%; Coupling enz: 3; Sfp inh: 32µM*

How did COc1ccc(C2NC3=C(CCCC3)C(C#N)(C#N)C2(C#N)C#N)cc1 (stereo not drawn) do in these assays?
G9a block: 8.9µM*; Tau fluor counter: inconclusive; Tau ThT inhib: 25µM*; Tau FP inhib: inconclusive; Coupling enz: -27; Sfp inh: 56µM*

What do the screens show for `CCCCCNCC(=O)Nc1cccc(C(=O)Nc2cccc(C(F)(F)F)c2)c1`?
Tau fluor counter: inconclusive; Tau ThT inhib: -3%; Tau FP inhib: inconclusive; Coupling enz: 3; Sfp inh: 32µM*

Results for Cc1ccc(C)c(N2CCN(S(=O)(=O)c3cc(C(=O)Nc4ccccc4C(F)(F)F)ccc3F)CC2)c1 ?
G9a block: -2%[59 µM]; Tau fluor counter: -21%; Tau ThT inhib: -3%; Tau FP inhib: inconclusive

How did O=C(NCCSc1c[nH]c2ccccc12)c1c(F)cccc1F do in these assays?
Tau fluor counter: -16%; Tau ThT inhib: -5%; Tau FP inhib: -2%; Coupling enz: 0; Sfp inh: -11%

How did Cc1cc(C)cc(N(CC(=O)NCCc2ccc(Cl)cc2)S(=O)(=O)c2c(C)noc2C)c1 do in these assays?
G9a block: 1%[59 µM]; Tau fluor counter: -7%; Tau ThT inhib: 5%; Tau FP inhib: 1%

How did O=C(O)c1cccc2cccnc12 do in these assays?
G9a block: 2%[59 µM]; Tau fluor counter: -5%; Tau ThT inhib: -1%; Tau FP inhib: -6%; Coupling enz: 3; Sfp inh: inconclusive

What do the screens show for `O=c1oc2cc([N+](=O)[O-])ccc2nc1/C=C(\O)c1cccc(Br)c1`?
G9a block: 20µM*; Tau fluor counter: -4%; Tau FP inhib: 5%; Coupling enz: 7; Sfp inh: 5%

What do the screens show for `COc1cc2oc(=O)cc(-c3ccc(-c4cccc(N)c4)cc3)c2c(OC)c1OC`?
G9a block: 28µM*; Tau fluor counter: inconclusive; Tau ThT inhib: inconclusive; Tau FP inhib: 5%[81.3 µM]; Coupling enz: 0; Sfp inh: -27%

What do the screens show for `O=C(Nc1cccc(Cl)c1)Nc1sccc1-c1nc2ccccc2s1`?
G9a block: 26%[59 µM]; Tau fluor counter: 14µM*[quencher]; Tau ThT inhib: inconclusive; Tau FP inhib: inconclusive; Coupling enz: -11; Sfp inh: 9%

Results for CC1(C)OCC(CSC2=C(SCC3COC(C)(C)O3)C(=O)c3ncccc3C2=O)O1 (stereo not drawn) ?
Tau fluor counter: inconclusive; Tau ThT inhib: 1µM*; Tau FP inhib: 1.8µM*; Coupling enz: -87*; Sfp inh: 1.3µM*

Results for CCS(=O)(=O)c1nc(S(=O)(=O)c2ccc(C)cc2)c(NCc2ccccn2)s1 ?
G9a block: 2%; Tau fluor counter: -18%; Tau ThT inhib: -9%; Tau FP inhib: -10%; Coupling enz: 5; Sfp inh: -12%

How did COc1ccc(CCNC(=O)CCCCCn2c(=O)[nH]c3cc(OC)c(OC)cc3c2=O)cc1OC do in these assays?
G9a block: 4%[59 µM]; Tau fluor counter: -7%; Tau ThT inhib: -16%; Tau FP inhib: -3%

Results for COc1cccc(/C=N/n2c(-c3n[nH]c4c3CCC4)n[nH]c2=S)c1O ?
G9a block: 1.4µM*; Tau fluor counter: -7%; Tau ThT inhib: inconclusive; Tau FP inhib: -1%; Coupling enz: -4; Sfp inh: 25µM*

Results for CCOC(=O)c1nn(-c2ccc(C)c(C)c2)c(=O)c(C#N)c1C ?
G9a block: 45µM*; Coupling enz: 0; Sfp inh: 9%

Results for Cc1cc(C(=O)N2CCCC(Nc3ccc(F)cc3)C2)n(C)n1 (stereo not drawn) ?
Coupling enz: 12; Sfp inh: 10%

What do the screens show for `CNC(=O)CN1C(=O)c2cccc3cccc1c23`?
G9a block: 12%[12.7 µM]; Tau fluor counter: 10%; Tau ThT inhib: 11%; Tau FP inhib: -4%; Coupling enz: -1; Sfp inh: -3%

Results for O=C(CCCn1c(=O)[nH]c2ccccc2c1=O)N1CCN(c2ccccc2)CC1 ?
G9a block: -8%[59 µM]; Tau fluor counter: -5%; Tau ThT inhib: inconclusive; Tau FP inhib: 6%

Results for O=C(C1CCN(Cc2ccc(F)cc2)CC1)N(CCc1ccccc1)Cc1ccccc1 ?
G9a block: 13µM*; Tau fluor counter: 2%; Tau ThT inhib: -7%; Tau FP inhib: 1%; Coupling enz: 2; Sfp inh: -21%

How did Cc1ccc(C(C)C)c(OCCCCN2CCNCC2)c1 do in these assays?
G9a block: 4µM*; Coupling enz: -1; Sfp inh: 56µM*

What do the screens show for `C=CCCN(Cc1ccc(OC)cc1)S(=O)(=O)c1ccccc1Br`?
Coupling enz: 2; Sfp inh: -5%

Results for O=C(O)COn1c(-c2ccccc2)nc2ccc([N+](=O)[O-])cc21 ?
G9a block: 45µM*; Tau fluor counter: -8%; Tau ThT inhib: -11%; Tau FP inhib: -4%; Coupling enz: -12; Sfp inh: 25%
